Source: publication PMC4336329 (PLoS ONE, 2015)
The whole screen tested about 310,000 compounds, of which about 14,000 (4.5%) showed an effect of 50% or more. Effects have a minus sign here. Shown is part of a subset that was picked to be rich in strong results.

Biological target: human ether-à-go-go-related gene (hERG) potassium channel (human, UniProt Q12809)
Assay: primary screen, population patch clamp on CHO cells stably expressing hERG; higher = less effect of the substance
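Also: peak tail current of the secondary pulse compared with the same well before compound.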

Chain of human ether-à-go-go-related gene (hERG) potassium channel (Q12809 whole entry, looked up): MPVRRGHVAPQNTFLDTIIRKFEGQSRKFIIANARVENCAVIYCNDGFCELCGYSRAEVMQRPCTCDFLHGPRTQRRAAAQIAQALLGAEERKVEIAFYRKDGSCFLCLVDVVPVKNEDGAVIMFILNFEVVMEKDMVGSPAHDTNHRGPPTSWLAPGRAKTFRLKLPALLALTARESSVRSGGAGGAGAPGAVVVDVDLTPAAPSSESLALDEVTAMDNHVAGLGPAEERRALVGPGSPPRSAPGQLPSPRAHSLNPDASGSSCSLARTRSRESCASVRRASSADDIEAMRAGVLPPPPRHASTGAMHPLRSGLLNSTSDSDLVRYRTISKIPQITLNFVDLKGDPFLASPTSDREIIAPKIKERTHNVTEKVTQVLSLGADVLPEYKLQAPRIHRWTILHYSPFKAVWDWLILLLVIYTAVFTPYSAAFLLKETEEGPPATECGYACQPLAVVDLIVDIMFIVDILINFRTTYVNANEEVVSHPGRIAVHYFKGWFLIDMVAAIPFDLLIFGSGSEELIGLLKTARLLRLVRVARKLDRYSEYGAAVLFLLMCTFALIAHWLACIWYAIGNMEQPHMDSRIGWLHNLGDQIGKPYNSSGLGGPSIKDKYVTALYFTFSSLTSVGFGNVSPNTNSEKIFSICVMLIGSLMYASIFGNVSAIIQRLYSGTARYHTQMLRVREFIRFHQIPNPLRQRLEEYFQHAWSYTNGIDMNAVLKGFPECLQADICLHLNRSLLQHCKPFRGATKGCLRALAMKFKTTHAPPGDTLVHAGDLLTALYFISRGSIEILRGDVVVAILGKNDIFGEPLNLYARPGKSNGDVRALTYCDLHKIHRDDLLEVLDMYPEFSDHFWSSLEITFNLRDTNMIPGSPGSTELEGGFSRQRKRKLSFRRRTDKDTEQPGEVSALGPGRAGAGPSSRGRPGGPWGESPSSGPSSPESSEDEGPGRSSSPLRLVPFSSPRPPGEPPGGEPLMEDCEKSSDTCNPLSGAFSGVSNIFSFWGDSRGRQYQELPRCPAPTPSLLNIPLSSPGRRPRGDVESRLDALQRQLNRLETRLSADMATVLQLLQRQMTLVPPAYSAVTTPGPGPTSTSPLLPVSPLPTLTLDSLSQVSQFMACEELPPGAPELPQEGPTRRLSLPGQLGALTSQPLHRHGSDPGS

Row | Compound | hERG current change (%, negative = inhibition) at 10uM [%]
1 | COc1cc(C(=O)NC(=S)NCc2ccco2)cc(OC)c1OC | 1.74
2 | c1ccc(CCNc2ncnc3ccccc23)cc1 | -43.2
3 | O=C(Nc1ccc(N2CCCC2)c(Cl)c1)c1ccc2c(c1)OCCO2 | 11.8
4 | COc1ccc(CC2(CO)CCN(Cc3cccc(OC)c3OC)CC2)cc1 | -60.5
5 | CCCCC1CC(C)(C(=O)CSc2nc3ccccc3s2)OC1=O (centres unmarked) | -0.178
6 | COc1ccccc1-c1cc2nc(C)c(CCC(=O)NC(C)CCc3ccco3)c(C)n2n1 (centres unmarked) | -62.5
7 | Cc1ccccc1CN1CCN(Cc2ccccc2)CC1.O=C(O)C(=O)O | -7.72
8 | CN(C(=O)c1ccco1)c1nc(-c2ccc(Cl)cc2)cs1 | 8.09
9 | Cc1cc(C)cc(NC(=O)CN2CCC(C(=O)c3ccccc3)CC2)c1 | -48.6
10 | CCN(CC(=O)Nc1cc(C)on1)CC(=O)Nc1ccccc1C(F)(F)F | 13.7
11 | Cc1cccc(-c2nc(CN3CCCC(C(=O)NC4CCC(C)CC4)C3)c(C)o2)c1 (centres unmarked) | -68.4
12 | CCOCCCNC(=O)C(NC(=O)c1ccccc1O)c1ccccc1 (centres unmarked) | 7.92
13 | O=C(NNC(=O)c1ccccc1Br)c1cccc(Cl)c1 | -7.94
14 | Cc1ccc(Cn2c(NS(=O)(=O)c3ccccc3)nc3ccccc32)cc1 | 21.3
15 | COc1ccc2c(c1OC)C(=O)OC2Nc1nc(-c2ccccc2)cs1 (centres unmarked) | 8.12
16 | COCCCN1CN(S(=O)(=O)c2ccc(Cl)cc2)c2nc3ccccc3nc21 | -32.7
17 | CSc1nc(-c2ccccc2)nc2c1COC(C)(C)C2 | 5.03
18 | Cc1ccccc1OCC(O)CN1CCC(C)CC1.Cl (centres unmarked) | -34.1
19 | CCn1c(CSCc2ccc(C)cc2)nnc1SCC(=O)N1CCN(c2ccccc2)CC1 | -45.4

Row | Compound | hERG current change (%, negative = inhibition) at 10uM [%]
20 | C/C=C/c1ccc(OCCCNC(C)CC)c(OC)c1.O=C(O)C(=O)O (centres unmarked) | -14
21 | O=C(CN1CCN(Cc2ccccc2)CC1)N/N=C\C=C/c1ccco1 | -26.9
22 | C=CCn1c(N/N=C/c2ccc(O)cc2)nc2ccccc2c1=O | -17.9
23 | Cc1ccc(C(=O)NCC2CCCO2)cc1[N+](=O)[O-] (centres unmarked) | 4.29
24 | Cc1c(Cl)c([N+](=O)[O-])nn1Cc1ccc(C(=O)N/N=C\c2cccc(Br)c2)o1 | -38.7
25 | COc1ccc(S(=O)(=O)N2CCCCC2)cc1NC(=O)CSc1ncnc2ccccc12 | -51.2
26 | CC(=O)Nc1ccc(NC(=O)C(C)N(C)CC(=O)Nc2ccccc2Br)cc1 (centres unmarked) | 8.29
27 | O=C(c1cnn2c1NC(c1ccc(Br)cc1)CC2C(F)(F)F)N1CCN2CCCC2C1 (centres unmarked) | -63.5
28 | COc1ccc(N2CCN(C(=O)c3ccc(C)c(NC(=O)c4ccco4)c3)CC2)cc1 | -74.8
29 | N#Cc1ccc(-c2csc(-c3ccno3)n2)cc1 | -14.6
30 | O=C(c1ccc(NS(=O)(=O)c2cccc3cccnc23)cc1)N1CCCCC1 | 12
31 | CCCCCC(=O)Nc1cccc(C2=NOC3(C2)C[C@H](C(N)=O)N(C(=O)CC)C3)c1 (some centres unmarked) | 6.18
32 | Br.CCCCCCC1CC(CSC(=N)N)OC1=O (centres unmarked) | -52.1
33 | CC(C)Cn1c(SCC(=O)N2CCCCC2)nc2ccccc2c1=O | -24.7
34 | Cc1cccc(CN2CCN(Cc3ccc4nonc4c3)CC2CCO)n1 (centres unmarked) | -35.6
35 | CC(/C=N/Nc1ncc(C)c(=O)[nH]1)=C\c1ccccc1 | -53
36 | O=C(OCC(=O)N1CCCc2ccccc21)c1cccc(C(F)(F)F)c1 | -6.7
37 | Cc1cc(/C=C2/SC(=O)N(CC(=O)N3CCCC3)C2=O)c(C)n1C | -5.16
38 | COc1ccc(C(=O)Nc2ccccn2)cc1S(=O)(=O)N1CCOCC1 | -8.04

Row | Compound | hERG current change (%, negative = inhibition) at 10uM [%]
39 | CC(=O)N1CCN(c2ccc([N+](=O)[O-])c(NCC3CCCO3)c2)CC1 (centres unmarked) | -18.3
40 | OC1(c2ccc(Cl)cc2)CN(c2ccccc2)C2=[N+]1CCS2.[Br-] (centres unmarked) | -50.4
41 | O=C(Cc1csc(NC(=O)Nc2ccc(Cl)cc2)n1)NCc1cccnc1 | -50.8
42 | CSc1ccc(S(=O)(=O)NCC(=O)OCC(=O)NCCc2ccccc2)cc1[N+](=O)[O-] | 9.18
43 | Fc1ccccc1NC(=S)NC1CCCC1 | 14
44 | O=C(CSc1nncn1-c1cccnc1)Nc1cccc([N+](=O)[O-])c1 | 4.83
45 | CCCN(CCC)C(=O)CCSCCC(=O)N(CCC)CCC | 14.5
46 | CCCCCCS(=O)[C@H]1CS(=O)(=O)C[C@@H]1S(=O)CCCCCC (some centres unmarked) | -66.7
47 | N#CCN1CCN(CC(=O)Nc2ccc(OCc3ccccc3)cc2)CC1 | -4.27
48 | CCOC(=O)C1(CCOc2ccccc2)CCN(Cc2ccccc2O)CC1 | -30.8
49 | CCN(CC)CCN(C(=O)Cn1nnc(-c2ccc(OC)c(OC)c2)n1)C(C(=O)NC1CCCC1)c1ccc(F)cc1 (centres unmarked) | -35.1
50 | COC(=O)c1oc2ccc(Br)cc2c1NC(C)=O | 3.19
51 | CC(=O)C[C@@H](O)CC(=O)[C@H]1OC(=O)CC/C=C\Cc2ccccc21 | 14.4
52 | CCN1CCN(C(c2cccc(OC)c2)c2sc3nc(C)nn3c2O)CC1 (centres unmarked) | 19.7
53 | Cc1ccc(NC(=O)CSc2nnc(C(F)(F)F)n2C)cc1[N+](=O)[O-] | -73.6
54 | O=c1[nH]cc([N+](=O)[O-])cc1Br | 2.05
55 | CC(=O)c1ccc(OCCCCOc2ccc(C(C)=O)cc2)cc1 | 21.4
56 | Cc1ccc(N2CC(C(=O)OCC(=O)c3c(N)n(CC(C)C)c(=O)n(C)c3=O)CC2=O)cc1 (centres unmarked) | -3.07
